Screening results deposited in PubChem BioAssay by National Center for Advancing Translational Sciences (NCATS).
An excerpt weighted towards active compounds, which were near 8% of everything screened.
MCF10A rereplic = A quantitative high throughput screen for small molecules that induce DNA re-replication in MCF 10a normal breast cells. MCF 10A DNA re-replication, Hoechst nuclear intensity, 48 h. Potency, µM (titrated, usually from 46.1 µM), for inactives: at the highest dose activity, positive = re-replication, hits mostly activators. 2.9% of 350,000 active; note: % of control where 0% means no effect; nearly all actives have a fitted effect of over 50% in size
SW480 rerep = A quantitative high throughput screen for small molecules that induce DNA re-replication in SW480 colon adenocarcinoma cells; SW480 DNA re-replication, Hoechst DNA content imaging, 48 h; Potency, µM (highest dose often 46.1 µM), without a hit: at the highest dose re-replication activation, actives largely listed as activators; 1.8% of 340,000 active; AID 624297, 2012; note: % of control where 0% means no effect; nearly all actives have a fitted effect of over 55% in size
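Image-based DNA-content assay: after two days of treatment, nuclei were labelled with the DNA dye Hoechst and imaged, and hits were compounds raising the count of nuclei showing high fluorescence intensity.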
KB-3-1 tox = qHTS assay for MDR1-selective chemotherapeutics: Primary screen using the parental adenocarcinoma cell KB-3-1; AID 1347075, 2019; Potency, µM (top dose mostly 46.1 µM), actives largely listed as cytotoxic; KB-3-1 viability, CellTiter-Glo ATP luminescence, 72 h; 1.4% of 400,000 active; note: % is set by controls: 0 for no effect and ±100 for the full control effect; nearly all actives have a fitted effect of over 60% in size
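Luminescent ATP read-out (CellTiter-Glo) measures survival of drug-naive KB-3-1 cells after 72 h compound exposure at 37 °C. Titration series was screened from lowest to highest concentration, with DMSO vehicle plates as background controls.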
HT1080 IDH1KD tx = qHTS for induction of synthetic lethality in tumor cells producing 2HG: qHTS for the HT-1080-IDH1KD cell line; HT-1080 IDH1 knockdown viability, ATP luminescence, 48 h; 2% of 360,000 active; Potency, µM (top dose mostly 46.1 µM), for inactives: at the top dose activity, negative = toxicity, actives largely listed as cytotoxic;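 note: 0% = DMSO wells and -100% = cell-free medium wells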
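After a 2 h attachment period, IDH1KD HT-1080 cells took pin-transferred compound for 48 h at 37 °C; ATP-based luminescence after 10 min room-temperature reagent incubation reported viability.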
KB-V1 cytotox = qHTS assay for MDR1-selective chemotherapeutics: Primary screen using the drug-selected MDR subline cells KB-V1. KB-V1 MDR cells viability, CellTiter-Glo, 72 h. AID 1347076, 2019. 3.4% of 400,000 active. Potency, µM (highest dose often 46.1 µM), most hits filed as cytotoxic; note: % is set by controls: 0 for no effect and ±100 for the full control effect; nearly all actives have a fitted effect of over 60% in size
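qHTS viability screen in drug-selected KB-V1 MDR cells: 72 h compound treatment at 37 degrees C, ATP luminescence end point.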
HT1080-NT tox = qHTS for induction of synthetic lethality in tumor cells producing 2HG: qHTS for the HT-1080-NT fibrosarcoma cell line | AID 686970, 2013 | HT-1080-NT fibrosarcoma viability, CellTiter-Glo ATP luminescence, 48 h | Potency, µM (top dose mostly 46.1 µM), inactives show at the highest dose activity, negative = less viability, usual class: cytotoxic | 1.6% of 360,000 active;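 note: NT is the 2HG producing partner of a matched IDH1 knockdown line; 0% = DMSO-treated cells and -100% = media-only wells without cells; nearly all actives have a fitted effect of over 55% in size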
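Read-out is CellTiter-Glo luminescence after 10 minutes at room temperature, following 48 hours' compound treatment of HT-1080-NT cells (750 cells/well, RPMI, 5% FBS, 37 degrees C).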
The depositor's hits bear a star; ! = not active in a repeat; [ ] = remark or other dose. Calls come from the whole dose curve; as a rule, active = well fitted curve in the direction sought with a large enough effect; inconclusive = small, poorly fitted or top-dose-only effect, or another doubt; inactive = no such curve, though single readings can be large; an effect the other way counts as inactive or inconclusive. Potency is the fitted concentration of half-maximal effect.

`CCc1ccc(C2C(C(=O)Nc3ccccc3OC)=C(C)Nc3nc(SCc4ccccc4)nn32)cc1` (configuration not stated) gave KB-3-1 tox inactive and KB-V1 cytotox inactive.
`COc1ccc(CCC(=O)Nc2cc3c4c(c2)CCC(=O)N4CCC3)cc1` gave MCF10A rereplic 8%, SW480 rerep -5%, KB-3-1 tox inactive, HT1080 IDH1KD tx -11%, KB-V1 cytotox inconclusive and HT1080-NT tox -11%.
Screening CCOC(=O)c1cc(S(=O)(=O)Nc2ccc(OC)c(Cl)c2)[nH]n1 returned KB-3-1 tox inactive and KB-V1 cytotox inconclusive.
COC(=O)[C@@]1(Cc2ccc(F)cc2)[C@H]2c3cc(C(=O)N(C)C)n(CCCNc4ncc(C(F)(F)F)cc4Cl)c3C[C@H]2CN1C(=O)c1ccccc1 was read as KB-3-1 tox inconclusive, HT1080 IDH1KD tx inconclusive, KB-V1 cytotox 18µM* and HT1080-NT tox inconclusive.
For NC1=NC(=O)/C(=C/c2ccccc2OS(=O)(=O)c2ccc3ccccc3c2)S1 the results were MCF10A rereplic -1%, SW480 rerep -28%, KB-3-1 tox inactive, HT1080 IDH1KD tx 14%, KB-V1 cytotox inactive and HT1080-NT tox 3%.
Screening O=C(O)C1CCN(c2ncc(-c3ccc4c(c3)OCCCO4)s2)CC1 returned KB-3-1 tox inactive and KB-V1 cytotox inactive.
CNC(=O)c1ccc2c(c1)N=C(C)c1cc(C)ccc1S2 was read as KB-3-1 tox 18µM* and KB-V1 cytotox inconclusive.
Screening COc1ccc(-c2sc3ccccc3c2/C=C/c2ccc(OC)c(OC)c2)cc1 returned MCF10A rereplic inconclusive, SW480 rerep 26%, KB-3-1 tox inactive, HT1080 IDH1KD tx -3%, KB-V1 cytotox inactive and HT1080-NT tox 0%.
COc1ccc(NC(=O)c2cc(Br)ccc2Cl)c(OC)c1 was read as MCF10A rereplic -47%, SW480 rerep -1%, KB-3-1 tox inactive, HT1080 IDH1KD tx -5%, KB-V1 cytotox 16µM* and HT1080-NT tox 2%.
CCn1c(=O)c2cc(C(=O)N(C)c3cc(Cl)c(OC)cc3OC)sc2c2ccccc21 was read as KB-3-1 tox inactive and KB-V1 cytotox inactive.
For C=CCOc1ccc(/C=N/O)cc1Cl the results were MCF10A rereplic 0%, SW480 rerep -1%, KB-3-1 tox 12µM*, HT1080 IDH1KD tx 11%, KB-V1 cytotox inactive and HT1080-NT tox 5%.
For O=C(NN(c1ccccc1)c1ccccc1)c1ccc([N+](=O)[O-])o1 the results were MCF10A rereplic inconclusive, SW480 rerep 12µM*, KB-3-1 tox inconclusive, HT1080 IDH1KD tx inconclusive, KB-V1 cytotox inconclusive and HT1080-NT tox inconclusive.
Cc1ccc(S(=O)(=O)n2nc(-c3ccc(Cl)cc3)nc2NCc2ccc(F)cc2)cc1 was read as KB-3-1 tox inactive and KB-V1 cytotox inconclusive.
Screening Cc1c(Cl)cccc1N/C(SCC(=O)N1CCCCCC1)=C(/C#N)c1nc2ccccc2s1 returned MCF10A rereplic inconclusive, SW480 rerep 15µM*, KB-3-1 tox 21µM*, HT1080 IDH1KD tx -26%, KB-V1 cytotox 15µM* and HT1080-NT tox 1%.
For COc1ccc(S(=O)(=O)N2CCCCCC2)cc1C(=O)N(C)Cc1ccc(Cl)cc1Cl the results were MCF10A rereplic 2.1µM*, SW480 rerep -24%, KB-3-1 tox inconclusive, HT1080 IDH1KD tx inconclusive, KB-V1 cytotox inactive and HT1080-NT tox inconclusive.
Screening CCC(CC)NC(=O)c1cccc(Oc2ccccc2)c1 returned MCF10A rereplic 2%, SW480 rerep 9%, KB-3-1 tox inactive, HT1080 IDH1KD tx -7%, KB-V1 cytotox 23µM* and HT1080-NT tox -9%.
`O=[N+]([O-])c1ccc(NC(=S)NCc2ccc(F)cc2)cc1` gave MCF10A rereplic 16µM*, SW480 rerep inconclusive, KB-3-1 tox inconclusive, HT1080 IDH1KD tx 23µM*, KB-V1 cytotox inconclusive and HT1080-NT tox inconclusive.
Screening O=C(N[C@H]1CCC(=O)N([C@H](CSc2ccccc2)Cc2ccccc2)CC1)OCc1ccccc1 returned MCF10A rereplic inconclusive, SW480 rerep -6%, KB-3-1 tox inconclusive, HT1080 IDH1KD tx -11%, KB-V1 cytotox 18µM*! and HT1080-NT tox -9%.
For CC(C)Oc1ccc(S(=O)(=O)N2CCOCC2)cc1NC(=O)c1cccc(S(=O)(=O)N2CCCC2)c1 the results were MCF10A rereplic -1%, SW480 rerep 1%, KB-3-1 tox inactive, HT1080 IDH1KD tx 0%, KB-V1 cytotox 18µM* and HT1080-NT tox -6%.
CC(C)C[C@@H](NC(=O)[C@H](Cc1ccccc1)NC(=O)c1cnccn1)B(O)O was read as MCF10A rereplic inconclusive and SW480 rerep 0.003µM*.
`N#Cc1sc2nc(N3CCCCC3)c3c(c2c1N)CCCC3` gave MCF10A rereplic inconclusive, SW480 rerep -4%[9.22 µM], KB-3-1 tox inconclusive, HT1080 IDH1KD tx inconclusive, KB-V1 cytotox 7.3µM* and HT1080-NT tox inconclusive.
Screening Cc1ccc(N(C(C)C(=O)N2CCOCC2)S(C)(=O)=O)cc1C (configuration not stated) returned MCF10A rereplic -13%, SW480 rerep 23µM*, KB-3-1 tox inactive, HT1080 IDH1KD tx 0%, KB-V1 cytotox inactive and HT1080-NT tox -5%.
`Oc1cc(-c2ccc(N3CCCCC3)nc2)cc2cccnc12` gave MCF10A rereplic inconclusive, SW480 rerep 0.82µM*, KB-3-1 tox 5.2µM* and KB-V1 cytotox inconclusive.
